Experimental findings from PubChem BioAssay (NCI) are described below.

Some test systems named below: HCT-15 colon; HT29 colon; SNB-75 CNS; SNB-19 CNS; U251 CNS; PC-3 prostate; SK-MEL-5 melanoma; UACC-62 melanoma; LOX IMVI melanoma; SK-MEL-28 melanoma; SK-MEL-2 melanoma; EKVX NSCLC; SN12C renal; UO-31 renal; TK-10 renal; ACHN renal; CAKI-1 renal; A498 renal; CCRF-CEM leukemia; MOLT-4 leukemia.
Common to all, as to experiment: NCI-60 one-dose screen, 48 h (100 = growth as untreated, 0 = no growth, -100 = all killed)
Holding throughout (conditions): 10 µM unless noted

The panel holds about 83,000 compounds, 20% with a hit somewhere; the sample as a whole holds those more often.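 Negative percent growth values reflect cell death: -40 means 40% of the cells present at the start died, and -100 means all died.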 A number with no mark means an inactive call. The source made the active and inactive calls. Rule for the calls: active = growth percent below 10; inactive = the rest.

Turning to `O=C(NNc1nc2cc(F)ccc2n2c(CN3CCOCC3)ccc12)c1ccccc1`, the growth with HCT-15 colon is 16.9%; in the assay on HT29 colon it was 1.95% (active); in the assay on SNB-75 CNS, 46.1%; in the assay with SNB-19 CNS, 18.8%; in the assay with U251 CNS, -34.5% (active); with PC-3 prostate, 22.9%. In addition, the growth in the assay on SK-MEL-5 melanoma was -9.55% (active); with UACC-62 melanoma it was -4.27% (active); with LOX IMVI melanoma it was -39.6% (active); in the assay on SK-MEL-28 melanoma, 15.7%; in the assay with SK-MEL-2 melanoma it was 34.6%; in the assay with EKVX NSCLC, 14.2%. The growth in the assay with SN12C renal was 10.1%; in the assay on UO-31 renal it was 12.1%; in the assay on TK-10 renal, 46%; in the assay on ACHN renal, 8.05% (active); in the assay with CAKI-1 renal it was 7.45% (active); in the assay on A498 renal it was -22.4% (active). Moreover, the growth with CCRF-CEM leukemia was 3.36% (active); in the assay on MOLT-4 leukemia, 2.3% (active).

As to `Nc1nc2ccccc2c2c(=O)c3cc(Cl)ccc3sc12`, the growth is 96.8% with HCT-15 colon; 102% with HT29 colon; 91.2% in the assay with SNB-75 CNS; 96.1% with SNB-19 CNS; 98.5% in the assay with U251 CNS; 90.7% in the assay on PC-3 prostate. Further, the growth was 96.5% in the assay on SK-MEL-5 melanoma; 93.4% with UACC-62 melanoma; 103% with LOX IMVI melanoma; 109% in the assay on SK-MEL-28 melanoma; 106% in the assay on SK-MEL-2 melanoma; 91.4% in the assay with EKVX NSCLC. Further, the growth in the assay on SN12C renal is 94.9%; with UO-31 renal it was 86.6%; in the assay with TK-10 renal, 109%; with ACHN renal, 99.8%; in the assay with CAKI-1 renal it was 87.8%; in the assay with A498 renal, 107%. For the same compound, the growth in the assay on CCRF-CEM leukemia was 101%; in the assay on MOLT-4 leukemia, 105%.

In the case of `COC12C=C/C(=C(/C(=O)OCc3csc(SC)n3)C(=O)CCCCCCCCC3(OC)C=C/C(=C(/C(=O)OCc4cnc(SC)s4)C(=O)CCCCCCCC1)O3)O2` (stereo not given), the growth was 76.8% in the assay with HCT-15 colon; 27.5% in the assay with HT29 colon; 98.3% in the assay with SNB-75 CNS; 47.3% in the assay on SNB-19 CNS; 36.9% in the assay on U251 CNS; 27.4% with PC-3 prostate. Besides, the growth with SK-MEL-5 melanoma is 11.3%; in the assay with UACC-62 melanoma, 6.98% (active); in the assay with LOX IMVI melanoma it was -22.9% (active); with SK-MEL-28 melanoma it was 36.3%; in the assay on SK-MEL-2 melanoma, 55.8%; in the assay on EKVX NSCLC it was 33.5%. Also, the growth in the assay on SN12C renal is 28.9%; in the assay on UO-31 renal, 43.5%; in the assay with TK-10 renal, 47.6%; with ACHN renal it was 6% (active); with CAKI-1 renal, 68%; with A498 renal, 34.9%. Further, the growth with CCRF-CEM leukemia is 14.6%; in the assay with MOLT-4 leukemia, 1.34% (active).

Turning to `CS(=O)(=O)Nc1cc(-c2ccc3ncnc(Nc4ccc(OCc5ccccn5)c(Cl)c4)c3c2)cnc1Cl`, the growth in the assay with HCT-15 colon was 25.1%; in the assay on HT29 colon, -5.91% (active); in the assay with SNB-75 CNS it was -10.8% (active); in the assay on SNB-19 CNS it was 24%; with U251 CNS, -27.1% (active); in the assay on PC-3 prostate, 13.4%. The growth is -80.8% (active) in the assay with SK-MEL-5 melanoma; 4.79% (active) with UACC-62 melanoma; -19.6% (active) in the assay with LOX IMVI melanoma; 8.34% (active) with SK-MEL-28 melanoma; -65% (active) in the assay on SK-MEL-2 melanoma; 3.3% (active) with EKVX NSCLC. For the same compound, the growth was 20% in the assay on SN12C renal; 0.194% (active) in the assay with UO-31 renal; -19.8% (active) with TK-10 renal; 23.7% with ACHN renal; 29.2% in the assay with CAKI-1 renal; -61% (active) in the assay on A498 renal. Besides, the growth in the assay with CCRF-CEM leukemia was -2.25% (active); in the assay on MOLT-4 leukemia, -29.5% (active).

In the case of `Oc1c(I)cc(I)cc1CN(Cc1ccccn1)Cc1ccccn1`, the growth in the assay on HCT-15 colon was 21.3%; in the assay on HT29 colon, 25.5%; in the assay with SNB-75 CNS, 30%; in the assay with SNB-19 CNS, 22.3%; in the assay on U251 CNS, 7% (active); with PC-3 prostate it was 28%. The growth with SK-MEL-5 melanoma is -33.5% (active); in the assay with UACC-62 melanoma, 3.88% (active); with LOX IMVI melanoma, 7.25% (active); with SK-MEL-28 melanoma, 28.5%; in the assay with SK-MEL-2 melanoma, 21.6%; in the assay on EKVX NSCLC, 13%. In addition, the growth is 27.3% in the assay on SN12C renal; -19.2% (active) in the assay with UO-31 renal; 8.19% (active) with TK-10 renal; 10.4% in the assay with ACHN renal; 0.0911% (active) in the assay with CAKI-1 renal; 22.3% in the assay on A498 renal. Besides, the growth in the assay with CCRF-CEM leukemia is 9.21% (active); with MOLT-4 leukemia, 5.38% (active).

Turning to `CSc1nc2ccc(C)cc2cc1/C=C1/C=C(c2ccccc2)NC1=O`, the growth is 57.4% in the assay with HCT-15 colon; 57.6% with HT29 colon; 26.4% in the assay with SNB-75 CNS; 67.3% with SNB-19 CNS; 16.3% in the assay with U251 CNS; 68.4% in the assay with PC-3 prostate. In addition, the growth in the assay on SK-MEL-5 melanoma was 80.4%; in the assay with UACC-62 melanoma, 71.9%; in the assay on LOX IMVI melanoma, 45.3%; with SK-MEL-28 melanoma, 79.1%; with SK-MEL-2 melanoma, 89.5%; in the assay on EKVX NSCLC it was 61.4%. Moreover, the growth in the assay on SN12C renal is 32.6%; in the assay on UO-31 renal it was 12.8%; with TK-10 renal it was -6.59% (active); with ACHN renal it was -52.8% (active); with CAKI-1 renal, 5.73% (active); in the assay with A498 renal, 41.7%. Also, the growth in the assay with CCRF-CEM leukemia is 48.3%; in the assay on MOLT-4 leukemia, 44.1%.

As to `Nc1ncccc1O`, the growth was 18.7% in the assay with HCT-15 colon; 26.6% in the assay with HT29 colon; 121% in the assay with SNB-75 CNS; 101% in the assay with SNB-19 CNS; 81.4% in the assay with U251 CNS; 133% in the assay with PC-3 prostate. In addition, the growth in the assay with SK-MEL-5 melanoma is 101%; with UACC-62 melanoma, 89.3%; in the assay on LOX IMVI melanoma, 75.2%; with SK-MEL-28 melanoma, 106%; in the assay with SK-MEL-2 melanoma, 17.3%; in the assay with EKVX NSCLC it was 120%. For the same compound, the growth with SN12C renal was 96.7%; with UO-31 renal it was 92.5%; in the assay on TK-10 renal, 108%; in the assay on ACHN renal, 5.59% (active); in the assay with CAKI-1 renal it was 56.6%; in the assay with A498 renal it was 99.7%. The growth in the assay on CCRF-CEM leukemia is 84.6%; in the assay with MOLT-4 leukemia, 65%.

As to `COc1cc2c3c(c4c5ccccc5[nH]c4c2c(OC)c1OC)C(=O)N(CCN1CCCCC1)C3=O`, the growth in the assay with HCT-15 colon is -87.2% (active); in the assay with HT29 colon, -39.6% (active); in the assay with SNB-75 CNS, 63.5%; in the assay on SNB-19 CNS, 30.1%; with U251 CNS, -60.3% (active); in the assay with PC-3 prostate, 31.3%. Besides, the growth in the assay with SK-MEL-5 melanoma is 31.7%; with UACC-62 melanoma it was 48.4%; with LOX IMVI melanoma it was -92% (active); in the assay with SK-MEL-28 melanoma it was 52.2%; with SK-MEL-2 melanoma, 49.4%; in the assay with EKVX NSCLC, 35.1%. In addition, the growth was 12.6% with SN12C renal; 16.1% with UO-31 renal; -76.6% (active) in the assay with TK-10 renal; -40.4% (active) in the assay with ACHN renal; -49% (active) in the assay with CAKI-1 renal; 42.4% in the assay with A498 renal. The growth in the assay on CCRF-CEM leukemia was 3.38% (active); in the assay on MOLT-4 leukemia, 12.9%.
